Values without a mark were called inactive.

In this assay the test system is Plasmodium falciparum NF54/iGP1_RE9H ulg8 stage V gametocytes. The assay can be described thus: gametocyte viability (luciferase signal relative to DMSO control) (% of DMSO control); higher = less gametocytocidal activity, active = 50 or less. The conditions noted are these: concentration: 10 µM; exposure time: 72 h. The procedure, abridged:
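Gametocyte viability is reported relative to the average of DMSO vehicle wells on the same plate. The assay used day-12 stage V NF54/iGP1_RE9Hulg8 gametocytes at ~2.5% gametocytemia and 3% hematocrit, in 0.5% Albumax II medium, added to 96-well plates of compounds spotted in nanolitre volumes for final 10 µM or 1 µM, one well each. After 72 h at 37 °C, 90 µl was mixed with 10 µl D-luciferin (30 mg/ml), and luminescence was recorded with an IVIS Lumina II.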
In the case of `Cn1cc(C2=C(c3ccc(Cl)cc3Cl)C(=O)NC2=O)c2ccccc21`, the gametocyte viability is 112. Next, `COc1ccc(-c2ccc3c(N4CCOCC4)nc(N4C[C@@H](C)O[C@@H](C)C4)nc3n2)cc1CO`: 108; `O=C(O)c1cc(NCc2cc(O)ccc2O)ccc1O` [2-Hydroxy-5-(2,5-dihydroxybenzylamino)benzoic acid]: 109.

`N#CC(=C(/N)Sc1ccccc1N)/C(C#N)=C(\N)Sc1ccccc1N`: the gametocyte viability is 95.9. Next, `N#C/C(=C\c1ccc(O)c(O)c1)C(=O)NCc1ccccc1`: 95.8; `O=C(O)c1ccc2nc(-c3ccccc3)c(-c3ccccc3)nc2c1`: 95.2.

Take `CNC(=O)Nc1ccc(-c2nc(N3CC4CCC(C3)O4)c3cnn(C4CCC5(CC4)OCCO5)c3n2)cc1`: the gametocyte viability was 108.

`CO[C@H]1C[C@@H]2CC[C@@H](C)[C@@](O)(O2)C(=O)C(=O)N2CCCC[C@H]2C(=O)O[C@H]([C@H](C)C[C@@H]2CC[C@@H](O)[C@H](OC)C2)CC(=O)[C@H](C)/C=C(\C)[C@@H](O)[C@@H](OC)C(=O)[C@H](C)C[C@H](C)/C=C/C=C/C=C/1C` [Rapamycin]: the gametocyte viability was 97.3. As for `c1cncc(CN2CCC(n3ncc4c(N5CCOCC5)nc(-c5ccc6[nH]ccc6c5)nc43)CC2)c1`, the gametocyte viability is 103. Next, `Cc1ccc(-c2nn(C(C)(C)C)c3ncnc(N)c23)cc1`: 105.

For `N#CCNC(=O)c1ccc(-c2ccnc(Nc3ccc(N4CCOCC4)cc3)n2)cc1`, the gametocyte viability is 97.1. Next, `O=C(c1ccc(/C=C/c2n[nH]c3ccccc23)cc1)N1CCNCC1`: 93.7; `Cc1cnc(NC(=O)Nc2cc(Br)c(C)cc2OC[C@@H]2CNCCO2)cn1`: 113; `Cc1ccc(F)c(NC(=O)Nc2ccc(-c3cccc4[nH]nc(N)c34)cc2)c1` [Linifanib (ABT-869)]: 89.4. Under `Cc1ccc(S(=O)(=O)Nc2nc3ccccc3nc2Nc2ccc3nsnc3c2)cc1` stands 103. As for `Nc1nc(N)c2nc(-c3cccc(O)c3)c(-c3cccc(O)c3)nc2n1`, the gametocyte viability is 109. Take `COc1cc(N2CCC(N3CCN(C)CC3)CC2)ccc1Nc1ncc(Cl)c(Nc2ccccc2S(=O)(=O)C(C)C)n1`: the gametocyte viability was 41.9 (active). Under `O=C(NOCC1CC1)c1ccc(F)c(F)c1Nc1ccc(I)cc1Cl` stands 98.6.

For the compound `COc1cc(Nc2ncc3c(n2)-c2ccc(Cl)cc2C(c2c(F)cccc2OC)=NC3)ccc1C(=O)O` [MLN8237 (Alisertib)], the gametocyte viability is 94.6. Under `O=Nc1c(-c2c(O)[nH]c3ccccc23)[nH]c2ccccc12` [Indirubin-3'-monooxime] stands 86.8.

With `CC(C)n1cnc2c(NCc3ccccc3)nc(NCCO)nc21` [N9-isopropyl-olomoucine], the gametocyte viability was 91.

Consider `O=C1NC(=O)/C(=C\c2ccc3nccnc3c2)S1`, for which the gametocyte viability was 101.

With `CCc1cccc(CC)c1NC(=O)N1Cc2[nH]nc(NC(=O)c3ccc(N4CCN(C)CC4)cc3)c2C1`, the gametocyte viability was 68.7. Next, `CC1(C)CNc2cc(NC(=O)c3cccnc3NCc3ccncc3)ccc21` [Motesanib Diphosphate]: 97.4; `O=c1ncn2nc(Sc3ccc(F)cc3F)ccc2c1-c1c(Cl)cccc1Cl`: 103. Next, `CO[C@H]1C[C@@H]2CC[C@@H](C)[C@@](O)(O2)C(=O)C(=O)N2CCCC[C@H]2C(=O)O[C@H]([C@H](C)C[C@@H]2CC[C@@H](OC(=O)C(C)(CO)CO)[C@H](OC)C2)CC(=O)[C@H](C)/C=C(\C)[C@@H](O)[C@@H](OC)C(=O)[C@H](C)C[C@H](C)/C=C/C=C/C=C/1C` [Temsirolimus (Torisel)]: 88.4; `N#CC(=C(/N)Sc1ccccc1N)/C(C#N)=C(/N)Sc1ccccc1N`: 103; `COc1cc(Nc2ncc(F)c(Nc3ccc4c(n3)NC(=O)C(C)(C)O4)n2)cc(OC)c1OC`: 104. Next, `CNC(=O)c1ccccc1Sc1ccc2c(/C=C/c3ccccn3)n[nH]c2c1` [Axitinib]: 98.8; `CO[C@@H]1[C@H](N(C)C(=O)c2ccccc2)C[C@H]2O[C@]1(C)n1c3ccccc3c3c4c(c5c6ccccc6n2c5c31)C(=O)NC4`: 95.9; `COC(=O)/C=C/c1cc(O)ccc1O` [Erbstatin analog]: 99.1. Take `COCc1cc(O)c(O)c(O)c1-c1c(COC)cc(O)c(O)c1O`: the gametocyte viability is 92.3. Under `CCC[C@H](NC(=O)/C(C#N)=C/c1cccc(Br)n1)c1ccccc1` stands 106; under `NC(=O)c1ccc(-c2nc(-c3ccccn3)c(-c3ccc4c(c3)OCO4)[nH]2)cc1`, 125; under `O=c1c(O)c(-c2ccc(O)c(O)c2)oc2cc(O)cc(O)c12` [Quercetin (Sophoretin)], 108. Under `COc1cc(Nc2ncc(F)c(Nc3ccc4c(n3)N(COP(=O)(O)O)C(=O)C(C)(C)O4)n2)cc(OC)c1OC` stands 101. Next, `Cc1ccc(-n2nc(C(C)(C)C)cc2NC(=O)Nc2ccc(OCCN3CCOCC3)c3ccccc23)cc1` [BIRB 796 (Doramapimod)]: 98.8; `O=C1NC(=O)/C(=C/c2ccc3nccc(-c4ccncc4)c3c2)S1`: 103.

In the case of `CCN(CCO)CCCOc1ccc2c(Nc3cc(CC(=O)Nc4cccc(F)c4)[nH]n3)ncnc2c1` [Barasertib (AZD1152-HQPA)], the gametocyte viability is 93.1.

With `Cc1cc(=O)c2c(O)c3c(O)cc(O)c4c5c(O)cc(O)c6c(O)c7c(=O)cc(C)c8c1c2c(c34)c(c65)c78` [Hypericin], the gametocyte viability is 100.

Values taken from the supplement of paper PMC12297408.
